# Assay results from PubChem BioAssay (Tox21).
# Unmarked numbers belong to inactive results. Records with an inconclusive call do not appear. Where a call stands in place of a potency, no number is given. Activity calls are given as the source filed them. Unless noted, calls follow the shape of the dose curve; as a rule, active = well fitted curve in the direction sought with a large enough effect in the repeat runs; inconclusive = weak or mixed curves; inactive = no such curve, though single readings can be large; an effect the other way counts as inactive or inconclusive.
# Legend:
# [1] = qHTS assay for small molecule agonists of the p53 signaling pathway (AID 651631; calls by dose curve; also: nearly all actives have a fitted effect of over 15% in size)
# Method in brief: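 Beta-lactamase reporter activity under p53 response elements was quantified in HCT-116 cells by FRET fluorescence, following 16 h incubation with test compounds at 37 °C and 2 h substrate development at room temperature.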
# [2] = qHTS assay for small molecules that induce genotoxicity in human embryonic kidney cells expressing luciferase-tagged ATAD5 (AID 651632); also: nearly all actives have a fitted effect of over 15% in size
# Method in brief: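 Cells were seeded at 2,000 per well, dosed with compound, and incubated 16 hr at 37C in 5% CO2. Luciferase activity was then quantified after a 30 min room-temperature incubation with Amplite.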
# [3] = qHTS assay for small molecule agonists of the p53 signaling pathway - cell viability (AID 651633; calls by dose curve;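 also: p53RE-bla HCT reporter cells with a stable beta-lactamase p53 reporter; series mostly up to about 83 µM; nearly all actives have a fitted effect of over 30% in size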)
# Method in brief: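 p53RE-bla cells were treated with compound for 16 hours at 37 C. Cytotoxicity was then measured as CellTiter-Glo luminescence after 30 min at room temperature.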
# [4] = qHTS assay for small molecule disruptors of the mitochondrial membrane potential - cell viability (AID 720634; calls by dose curve;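 also: human HepG2 liver cancer cells; series mostly up to about 83 µM; nearly all actives have a fitted effect of over 20% in size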)
# Method in brief: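 Cytotoxicity was measured by ATP quantitation in HepG2 wells that had first been treated with compound for 1 hr and stained with m-MPI dye; CellTiter-Glo incubation was 30 min at room temperature.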
# [5] = qHTS assay to test for compound auto fluorescence at 590 nm (red) in HepG2 cells (AID 720674)
# Method in brief: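 Fluorescence at 590 nm emission following 540 nm excitation was recorded from HepG2 wells one hour after compound transfer, with DMSO-only wells as vehicle and Rose Bengal sodium equivalency as the scale.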
# [6] = qHTS assay to test for compound auto fluorescence at 535 nm (green) in HepG2 cells (AID 720675)
# [7] = qHTS assay to test for compound auto fluorescence at 460 nm (blue) in HEK293 cells (AID 720678)
# Method in brief: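 Auto fluorescence in the blue band was quantified as triamterene equivalency. HEK293 cells were seeded at 2,000/well, dosed after a 4-5 hr attachment, and kept overnight at 37C before the 405/460 nm reading.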
# [8] = qHTS assay to test for compound auto fluorescence at 590 nm (red) in HEK293 cells (AID 720679)
# Method in brief: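 Autofluorescence equivalency to Rose Bengal sodium, 540/590nm, in HEK293 cells exposed overnight to 23 nL compound per well.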
# [9] = qHTS assay to test for compound auto fluorescence at 535 nm (green) in HEK293 cells (AID 720680)
# [10] = qHTS assay to test for compound auto fluorescence at 460 nm (blue) in HEK293 cell free culture (AID 720681)
# Method in brief: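 Compounds were added to cell-free DMEM with 10% FBS and fluorescence read directly. The blue channel used 405 nm excitation and 460 nm emission, with triamterene as the reference fluorophore.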
# [11] = qHTS assay to test for compound auto fluorescence at 535 nm (green) in HEK293 cell free culture (AID 720682)
# Method in brief: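 Each library compound, or DMSO control, is added by pintool to medium alone, comprising DMEM and 10% FBS. Emission at 535 nm following 485 nm excitation is quantified against fluorescein.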
# [12] = qHTS assay to test for compound auto fluorescence at 590 nm (red) in HEK293 cell free culture (AID 720683)
# Method in brief: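 Cell-free wells of DMEM with 10% FBS received compound, and intrinsic fluorescence was read at excitation/emission 540/590 nm. Values expressed as equivalence to Rose Bengal sodium.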
# [13] = qHTS assay to test for compound auto fluorescence at 590 nm (red) in HepG2 cell free culture (AID 720684)
# Method in brief: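 Auto fluorescence equivalency versus Rose Bengal sodium, red channel Ex/Em 540/590 nm; compounds in cell-free MEM/10% FBS; DMSO vehicle control.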
# [14] = qHTS assay to test for compound auto fluorescence at 460 nm (blue) in HepG2 cell free culture (AID 720685)
# Method in brief: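 Cell-free plates of MEM plus 10% FBS received 23 nL compound or DMSO vehicle; blue-channel (405/460 nm) intensity scored against triamterene as reference fluorophore.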
# [15] = qHTS assay to test for compound auto fluorescence at 535 nm (green) in HepG2 cell free culture (AID 720686)
# [16] = qHTS assay to test for compound auto fluorescence at 460 nm (blue) in HepG2 cells (AID 720687)
# Method in brief: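 HepG2 cells in MEM with 10% FBS, attached overnight at 37 C, were exposed to compound or DMSO for 1 hr at 37 C, 5% CO2. Blue fluorescence was read at 405/460 nm, with triamterene as reference fluorophore.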
# [17] = qHTS assay for small molecule disruptors of the mitochondrial membrane potential (AID 720635); also: potency is read from the fitted curve at half-maximal effect
# Method in brief: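 HepG2 cells exposed to compound 1 hr at 37C, then Mito-MPS dye 30 min. Ratio read of aggregate (540/590 nm) versus monomer (490/535 nm) fluorescence.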
# [18] = target: Glucocorticoid receptor (Homo sapiens) (UniProt P04150); assay: qHTS assay to identify small molecule agonists of the glucocorticoid receptor (GR) signaling pathway (AID 720691; active = well fitted activation curve with a large enough effect in the signal ratio in the repeat runs, not every such curve was filed as active; the % refers to the signal ratio)
# Glucocorticoid receptor (Homo sapiens), sequence (P04150 whole entry, looked up): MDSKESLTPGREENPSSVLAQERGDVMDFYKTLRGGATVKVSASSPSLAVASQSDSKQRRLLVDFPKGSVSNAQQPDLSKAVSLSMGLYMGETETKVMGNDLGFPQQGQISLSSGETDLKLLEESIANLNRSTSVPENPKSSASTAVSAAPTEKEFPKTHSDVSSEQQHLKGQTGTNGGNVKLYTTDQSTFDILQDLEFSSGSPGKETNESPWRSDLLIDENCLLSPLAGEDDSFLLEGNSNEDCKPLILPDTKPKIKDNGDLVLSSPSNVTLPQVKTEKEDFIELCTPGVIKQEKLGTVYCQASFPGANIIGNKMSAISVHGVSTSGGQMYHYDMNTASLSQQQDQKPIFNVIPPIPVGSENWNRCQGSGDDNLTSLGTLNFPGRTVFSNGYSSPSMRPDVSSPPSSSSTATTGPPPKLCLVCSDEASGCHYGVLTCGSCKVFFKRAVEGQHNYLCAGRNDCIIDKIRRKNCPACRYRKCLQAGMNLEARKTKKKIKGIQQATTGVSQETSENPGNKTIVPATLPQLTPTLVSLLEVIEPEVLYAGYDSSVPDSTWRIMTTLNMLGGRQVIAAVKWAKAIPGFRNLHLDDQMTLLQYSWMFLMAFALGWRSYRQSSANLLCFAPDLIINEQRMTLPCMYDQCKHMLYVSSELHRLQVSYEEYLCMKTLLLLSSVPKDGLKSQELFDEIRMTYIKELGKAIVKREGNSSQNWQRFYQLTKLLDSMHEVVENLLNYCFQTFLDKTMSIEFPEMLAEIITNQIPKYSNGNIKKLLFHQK
# Method in brief: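 Steps: seed GR-bla HeLa cells, incubate 4 h at 37 C/5% CO2; pin-transfer DMSO-dissolved compounds; incubate 18 h at 37 C; add LiveBLAzer B/G FRET substrate; after 2 h at room temperature, measure fluorescence.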
# [19] = qHTS assay for small molecules that induce genotoxicity in human embryonic kidney cells expressing luciferase-tagged ATAD5 - cell viability (AID 651634; calls by dose curve; also: nearly all actives have a fitted effect of over 25% in size)
# Method in brief: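 Cells (HEK293T, luciferase-tagged ATAD5) are seeded at 2,000 per well, dosed with compound or DMSO vehicle, and incubated 15.5 hr at 37C and 5% CO2. CellTiter-Fluor is added for 30 min before fluorescence is measured.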
# [20] = target: Glucocorticoid receptor (Homo sapiens) (UniProt P04150); assay: qHTS assay to identify small molecule antagonists of the glucocorticoid receptor (GR) signaling pathway (AID 720692; active = well fitted inhibition curve with a large enough effect in the signal ratio in the repeat runs, not every such curve was filed as active; the % refers to the signal ratio)
# Method in brief: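 Antagonism was scored as loss of dexamethasone-driven (5 nM final) reporter signal in HeLa cells bearing a glucocorticoid response element–beta-lactamase construct, after 18 h compound exposure at 37 C and 2 h FRET substrate loading.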
SMILES,Potency [1],Potency [2],Potency [3],Potency [4],outcome [5],outcome [6],Potency [7],outcome [8],outcome [9],Potency [10],outcome [11],outcome [12],outcome [13],Potency [14],outcome [15],Potency [16],Potency [17],Potency [18],Potency [19],Potency [20]
C1C[C@@H]2[C@H]3CC[C@H](C3)[C@@H]2C1,inactive,inactive,inactive,inactive,inactive,inactive,inactive,inactive,inactive,inactive,inactive,inactive,inactive,inactive,inactive,inactive,,,,
C[C@@H](O)[C@H]1C(=O)N2C(C(=O)O)=C([C@H]3CCCO3)S[C@H]12,inactive,inactive,inactive,inactive,inactive,inactive,inactive,inactive,inactive,inactive,inactive,inactive,inactive,inactive,inactive,inactive,inactive,,,
CC(C)Nc1cccnc1N1CCN(C(=O)c2cc3cc(NS(C)(=O)=O)ccc3[nH]2)CC1,inactive,inactive,inactive,inactive,inactive,inactive,inactive,inactive,inactive,inactive,inactive,inactive,inactive,inactive,inactive,inactive,26.6 µM (active),inactive,,
CCOC(C)=O,inactive,inactive,inactive,inactive,inactive,inactive,inactive,inactive,inactive,inactive,inactive,inactive,inactive,inactive,,inactive,,inactive,inactive,inactive
